Assay results reported in PubChem BioAssay (NCI).
Compounds without any hit were thinned out: in the full panel of roughly 83,000, 20% have a hit.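 Step 1: grow cells in 96-well plates. Step 2: add test compound at a single concentration. Step 3: incubate 48 h. Step 4: record percent growth.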 Unmarked numbers belong to inactive results. The source made the active and inactive calls. How the source made its calls: active means growth percent below 10; inactive means the rest.

tested on: MDA-MB-468 breast; test: NCI-60 one-dose screen, 48 h (100 = growth as untreated, 0 = no growth, -100 = all killed); conditions: 10 µM unless noted

| SMILES | growth |
| --- | --- |
| CN1/C(=C/C=C/c2n(Cc3ccc4ccccc4c3)c(Cl)c(Cl)[n+]2Cc2ccc3ccccc3c2)Oc2ccccc21 | -56.7% (active) |
| C=CC(=O)Nc1cccc(-c2nc(SC)nc(NCCc3ccc(OC)c(OC)c3)c2C#N)c1 | 19.2% |
| CCN(CC)CCCC(C)Nc1c2ccc(C)cc2nc2ccc(OC)cc12 (centres undefined) | -65.1% (active) |
| CC(C)(C)CC(C)(C)NCc1cc(C(C)(C)C)cc(CNC(C)(C)CC(C)(C)C)c1O | 36.2% |
| COc1ccc2c(c1)c(/C(O)=C1\COC(=O)C1=O)cn2Cc1ccc(F)cc1 | 100% |
| CC(=C(c1ccc(OCCN(C)C)cc1)c1ccc(OCCN(C)C)cc1)c1ccc(Cl)cc1 | -81.1% (active) |
| CCN1CCN(c2cc(C)nc(NCc3cc(Nc4ccnc5cc(Cl)ccc45)ccc3F)n2)CC1 | 47.4% |
| Fc1ccc(Nc2ccc3c(OCCCN4CCOCC4)cccc3n2)cc1F | 46.3% |
| O=C(NC(=S)N1CC=CCC1)c1ccccc1 | 121% |
| COCCCNc1nc(NC(=O)c2cc(Br)cc(C(F)(F)F)c2)cc(-c2cccnc2)n1 | 82.8% |
| COc1ccc(-c2cnc3c(-c4cccc5ncccc45)cnn3c2)cc1 | 57.1% |
| O=C1NC(=O)C(Cc2ccc(OCc3ccc(-c4cc(F)c(F)c(F)c4)cc3)cc2)S1 (centres undefined) | 53.4% |
| COc1cccc2c1C(=O)c1c(O)c3c(c(O)c1C2=O)C[C@@](O)(C(=O)CO)C[C@@H]3O[C@H]1C[C@H](N)[C@@H](O)[C@H](C)O1 | -57% (active) |
| S=c1[nH]nc(-c2cc3ccc2CCc2ccc(cc2)CC3)n1-c1ccccc1 | 109% |
| FCc1ncc(-c2ccc(C(F)(F)F)cc2)c(NC2CCCCCC2)n1 | 24.8% [100 µM] |
| Cn1c2ccccc2c2c3c(c4c5cccnc5[nH]c4c21)C(=O)N(O)C3=O | 0.0154% (active) |
| COc1cc2nc(-c3ccc(C)cc3)cc(OCCCNCC3CCCO3)c2cc1OC (centres undefined) | 68.8% |
| COC(=O)c1ccc2[nH]c(O)c(C(=Nc3ccc(N(C)C(=O)CN4CCN(C)CC4)cc3)c3cccc(OC)c3)c2c1 | 37.3% |
| C#C[C@]1(O)CC[C@H]2[C@@H]3CC=C4c5nc(N)sc5CC[C@]4(C)[C@H]3CC[C@@]21C | 34% |
| CCCCCCCCCCCCCCCCCC(=O)[O][Sn]([CH2]CCC)([CH2]CCC)[CH2]CCC | -96.2% (active) |

| SMILES | growth |
| --- | --- |
| CC(=O)NC(O)C(Cl)Cl (centres undefined) | 106% |
| N#Cc1c(NC(=O)c2ccc(Br)cc2)sc2c1CCCC2 | 19.5% |
| CN1CCN(CC(=O)Nc2nc3c(s2)Nc2cc(Cl)c(Cl)cc2NC3=O)CC1 | 114% |
| COc1ccc(/C(=C/c2cc(OC)c(OC)cc2[N+](=O)[O-])C(=O)O)cc1 | 111% |
| CCN1C(=O)N(CC)C2Nn3c(s/c(=C4\C(=O)N(CCC(C)C)c5ccccc54)c3=O)=NC21 (centres undefined) | 11.6% |
| S=C(S)OCN1CCOCC1 | 99.1% |
| CCNC1=CC(=O)c2ncccc2C1=O | 43.4% |
| COc1ccc(C2(Cl)c3ccccc3N(c3ccccc3)c3ccccc32)cc1 | -32.7% (active) |
| COc1ccc(-c2c(-c3cc(OC)c4c(c3)OCO4)noc2N)cc1 | -2.08% (active) |
| CCN(CC)CCCC(C)Nc1nc(-c2ccc(OC)cc2)nc2cc(Cl)ccc12 (centres undefined) | 34.8% |
| N/C(=N\OC(=O)CSc1nc2ccccc2s1)c1ccc(Cl)cc1 | 100% |
| COc1cnc2c(c1)C(=O)c1c-2n(CCCN2CCNCC2)c(=O)c2cc(F)ccc12 | -27.9% (active) |
| O=C(Nc1cccc(-n2ccc3c(NC(=O)c4ccccc4)nccc32)c1)c1ccc(Cl)c(Cl)c1 | -94.1% (active) |
| Cc1cc(OC(=O)c2ccc([N+](=O)[O-])cc2)nc2[nH]c(=O)sc12 | 100% |
| N#Cc1c(N)nc2c(nnn2-c2cccc(C(F)(F)F)c2)c1N | 76.4% |
| CC12CCC3C4(C)COC(c5ccccc5Cl)OC4CCC3(C)C1CC(C1=CCOC1=O)O2 (centres undefined) | 24.9% |
| Oc1ccc(CCl)c2cccnc12 | 86.2% |
| Cc1c(NC(=O)CSc2nc3sc4c(c3c(=O)n2-c2ccc(Cl)cc2)CCCC4)c(=O)n(-c2ccccc2)n1C | 89.8% |
| COc1ccc(-c2cc(-c3c(C)oc4cc5occc5c(OC)c4c3=O)nc(N)c2C#N)cc1OC | 76.2% |
